Records with an inconclusive call do not appear. Active and inactive are the calls of the source. Calls come from the whole dose curve; as a rule, active = well fitted cell-killing curve with a large enough effect; inconclusive = small, poorly fitted or top-dose-only effect, or effect the other way; inactive = flat fitted curve, though single readings scatter.
Key:
Test in all cases: Primary qHTS to identify gynecologic anti-cancer compounds using libraries of approved drugs and bioactive compounds (AID 1345084); note: nearly all actives have a fitted effect of over 55% in size
C33A = conditions: Gynecologic cancer cell panel viability, ATPlite luminescence, 48 h; series mostly up to 57.5 µM
Summary of the method: (§1)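 Cells, 1,000 per well, were allowed to settle for 16 h at 37 C before compound addition. Five concentrations were tested for 48 h, and viability was read by ATPlite luminescence after 15 min at room temperature.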

CAOV3 = conditions: Gynecologic cancer cell panel viability, ATPlite luminescence, 48 h; series mostly up to 57.5 µM
Summary of the method: as §1

CASKI = conditions: Gynecologic cancer cell panel viability, ATPlite luminescence, 48 h; series mostly up to 57.5 µM
Summary of the method: as §1

Es-2 = conditions: Gynecologic cancer cell panel viability, ATPlite luminescence, 48 h; series mostly up to 57.5 µM
Summary of the method: as §1

HeLa = conditions: Gynecologic cancer cell panel viability, ATPlite luminescence, 48 h; series mostly up to 57.5 µM
Summary of the method: as §1

Hek293T = conditions: Gynecologic cancer cell panel viability, ATPlite luminescence, 48 h, control line for the selectivity index; series mostly up to 57.5 µM
Summary of the method: as §1

JEG-3 = conditions: Gynecologic cancer cell panel viability, ATPlite luminescence, 48 h; series mostly up to 57.5 µM
Summary of the method: as §1

OV90 = conditions: Gynecologic cancer cell panel viability, ATPlite luminescence, 48 h; series mostly up to 57.5 µM
Summary of the method: as §1

PA-1 = conditions: Gynecologic cancer cell panel viability, ATPlite luminescence, 48 h; series mostly up to 57.5 µM
Summary of the method: as §1

SKOV3 = conditions: Gynecologic cancer cell panel viability, ATPlite luminescence, 48 h; series mostly up to 57.5 µM
Summary of the method: as §1

Tov-21-G = conditions: Gynecologic cancer cell panel viability, ATPlite luminescence, 48 h; series mostly up to 57.5 µM
Summary of the method: as §1

Tov112D = conditions: Gynecologic cancer cell panel viability, ATPlite luminescence, 48 h; series mostly up to 57.5 µM
Summary of the method: as §1

Measured: Potency

NC1Nc2ccccc2C1(N)CC1NC(=O)C(Cc2ccccc2)NC(=O)C(Cc2ccccc2)NC1=O (stereo not given)
inactive: all assays above

COc1ccnc2[nH]cc(C(=O)C(=O)N3CCN(C(=O)c4ccccc4)CC3C)c12 (stereo not given)
inactive: all assays above

Cc1cc(-c2nncc3c(C(C)(C)C)c(OCc4ncnn4C)nn23)no1
inactive: all assays above

CC1(C)C2CC[C@]3(C)C(C(=O)C=C4[C@H]5C[C@@](C)(C(=O)O)CC[C@]5(C)CC[C@]43C)[C@@]2(C)CC[C@@H]1O (stereo not given in full)
inactive: all assays above

COC(=O)C1=COC(OC2OC(CO)C(O)C(O)C2O)C2C(C)C(OC(C)=O)C(OC(=O)c3ccccc3)C12 (stereo not given)
inactive: all assays above

— PubChem BioAssay (NCATS)
